Reference: paper PMC7862700, “An all-to-all approach to the identification of sequence-specific readers for epigenetic DNA modifications on cytosine”

Key:
Test in all cases: DAPPL (digital affinity profiling via proximity ligation, sequencing); 10 mM Tris-HCl pH 7.5, 50 mM NaCl, 1 mM DTT, 4% glycerol, room temperature, 30 min; GST-TFs on glutathione beads, 16-mer random dsDNA library, 0.1% formaldehyde crosslink after washing; high values mean tight binding
Conditions in all cases: protein: recombinant; tags: N-terminal GST; dsDNA, one strand shown
ERF = molecular target: T1, ERF (Homo sapiens, UniProt P50548 1-548)
T1 sequence: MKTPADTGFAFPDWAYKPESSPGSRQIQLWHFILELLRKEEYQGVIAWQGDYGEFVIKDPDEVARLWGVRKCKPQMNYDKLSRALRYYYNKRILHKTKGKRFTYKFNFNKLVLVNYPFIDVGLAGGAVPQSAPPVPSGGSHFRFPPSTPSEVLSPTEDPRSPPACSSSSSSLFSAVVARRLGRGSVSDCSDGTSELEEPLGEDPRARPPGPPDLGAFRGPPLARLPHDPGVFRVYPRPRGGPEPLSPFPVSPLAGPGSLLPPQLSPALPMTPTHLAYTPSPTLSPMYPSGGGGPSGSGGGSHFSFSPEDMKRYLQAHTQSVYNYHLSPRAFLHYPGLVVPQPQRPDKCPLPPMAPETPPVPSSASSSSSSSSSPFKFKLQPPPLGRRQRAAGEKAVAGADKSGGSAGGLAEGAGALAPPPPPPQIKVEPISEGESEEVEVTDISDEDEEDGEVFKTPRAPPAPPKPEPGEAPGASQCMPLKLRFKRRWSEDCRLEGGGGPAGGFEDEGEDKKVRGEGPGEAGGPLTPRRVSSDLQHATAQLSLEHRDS
Summary of the method: (§1)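 Binding signal is each hexamer's read frequency for a factor divided by its frequency in the tag-only sample. The factors were GST-fused human transcription factors from yeast, captured on glutathione beads, DNA-barcoded and pooled with that sample. Pools were incubated with 200 nmole of a random double-stranded 16-mer DNA library in Tris/NaCl/DTT/glycerol buffer at room temperature for 30 min, then washed, crosslinked with 0.1% formaldehyde, proximity-ligated with BsaI/T4 ligase (1 h, 37 °C), PCR-amplified and sequenced on an Illumina NextSeq500.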

ETV3L = molecular target: T2, ETV3L (Homo sapiens, UniProt Q6ZN32 1-361)
T2 sequence: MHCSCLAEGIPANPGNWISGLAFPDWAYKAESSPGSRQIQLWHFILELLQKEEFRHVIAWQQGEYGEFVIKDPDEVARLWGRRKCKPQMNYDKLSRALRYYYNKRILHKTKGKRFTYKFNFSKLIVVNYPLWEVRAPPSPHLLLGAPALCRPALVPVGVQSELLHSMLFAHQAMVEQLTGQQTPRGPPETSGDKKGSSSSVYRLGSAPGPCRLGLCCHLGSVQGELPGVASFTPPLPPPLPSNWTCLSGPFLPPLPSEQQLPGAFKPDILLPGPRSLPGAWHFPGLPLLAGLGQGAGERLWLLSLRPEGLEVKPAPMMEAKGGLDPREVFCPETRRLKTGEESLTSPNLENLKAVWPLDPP
Summary of the method: as §1

ETS2 = molecular target: T3, ETS2 (Homo sapiens, UniProt P15036 1-469)
T3 sequence: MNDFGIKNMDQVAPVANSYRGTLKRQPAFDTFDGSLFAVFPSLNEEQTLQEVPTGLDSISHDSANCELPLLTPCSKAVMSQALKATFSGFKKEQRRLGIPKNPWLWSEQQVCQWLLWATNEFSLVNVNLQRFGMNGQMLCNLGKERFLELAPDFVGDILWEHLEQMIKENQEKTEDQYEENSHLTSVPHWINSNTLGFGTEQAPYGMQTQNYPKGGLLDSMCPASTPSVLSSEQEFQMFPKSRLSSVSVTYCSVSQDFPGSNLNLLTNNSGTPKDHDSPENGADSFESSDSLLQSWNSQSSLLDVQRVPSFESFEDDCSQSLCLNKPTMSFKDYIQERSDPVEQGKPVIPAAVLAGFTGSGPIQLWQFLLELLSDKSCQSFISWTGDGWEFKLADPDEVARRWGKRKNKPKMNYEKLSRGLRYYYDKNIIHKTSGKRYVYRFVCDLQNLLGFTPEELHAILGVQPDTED
Summary of the method: as §1

SPDEF = molecular target: T4, SPDEF (Homo sapiens, UniProt O95238 1-335)
T4 sequence: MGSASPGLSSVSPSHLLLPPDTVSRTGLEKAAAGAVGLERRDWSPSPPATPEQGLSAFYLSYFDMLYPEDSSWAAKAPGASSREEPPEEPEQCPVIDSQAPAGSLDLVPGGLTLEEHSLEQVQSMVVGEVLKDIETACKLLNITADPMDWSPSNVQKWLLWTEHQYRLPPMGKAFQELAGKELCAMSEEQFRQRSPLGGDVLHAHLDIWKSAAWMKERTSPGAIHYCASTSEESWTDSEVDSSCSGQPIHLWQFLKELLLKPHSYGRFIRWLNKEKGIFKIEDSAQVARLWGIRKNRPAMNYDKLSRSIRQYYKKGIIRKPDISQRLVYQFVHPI
Summary of the method: as §1

ETV7 = molecular target: T5, ETV7 (Homo sapiens, UniProt Q9Y603 1-341)
T5 sequence: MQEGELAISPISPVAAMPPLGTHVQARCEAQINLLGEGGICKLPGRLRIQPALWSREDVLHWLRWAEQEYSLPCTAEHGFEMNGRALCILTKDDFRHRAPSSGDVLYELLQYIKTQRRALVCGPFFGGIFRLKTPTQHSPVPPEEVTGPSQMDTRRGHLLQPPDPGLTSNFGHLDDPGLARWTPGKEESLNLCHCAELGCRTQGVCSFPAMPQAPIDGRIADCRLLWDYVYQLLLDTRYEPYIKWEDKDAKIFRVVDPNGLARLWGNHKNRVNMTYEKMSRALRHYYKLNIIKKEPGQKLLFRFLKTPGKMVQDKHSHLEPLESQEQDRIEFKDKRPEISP
Summary of the method: as §1

ELF5 = molecular target: T6, ELF5 (Homo sapiens, UniProt Q9UKW6-2 1-255)
T6 sequence: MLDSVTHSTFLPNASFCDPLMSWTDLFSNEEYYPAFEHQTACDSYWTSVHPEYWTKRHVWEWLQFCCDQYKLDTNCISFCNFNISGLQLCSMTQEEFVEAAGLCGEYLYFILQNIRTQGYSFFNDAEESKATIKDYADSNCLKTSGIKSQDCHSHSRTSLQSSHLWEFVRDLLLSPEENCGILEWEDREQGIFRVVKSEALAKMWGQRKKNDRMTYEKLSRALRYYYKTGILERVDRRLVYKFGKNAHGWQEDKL
Summary of the method: as §1

ETV3 = molecular target: T7, ETV3 (Homo sapiens, UniProt P41162-2 1-143)
T7 sequence: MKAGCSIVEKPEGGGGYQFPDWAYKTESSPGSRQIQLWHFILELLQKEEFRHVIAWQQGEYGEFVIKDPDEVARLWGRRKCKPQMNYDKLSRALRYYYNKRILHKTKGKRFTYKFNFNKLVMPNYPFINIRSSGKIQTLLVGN
Summary of the method: as §1

ETV6 = ETV6 (Homo sapiens, UniProt P41212 1-452)
ETV6, sequence (P41212 whole entry): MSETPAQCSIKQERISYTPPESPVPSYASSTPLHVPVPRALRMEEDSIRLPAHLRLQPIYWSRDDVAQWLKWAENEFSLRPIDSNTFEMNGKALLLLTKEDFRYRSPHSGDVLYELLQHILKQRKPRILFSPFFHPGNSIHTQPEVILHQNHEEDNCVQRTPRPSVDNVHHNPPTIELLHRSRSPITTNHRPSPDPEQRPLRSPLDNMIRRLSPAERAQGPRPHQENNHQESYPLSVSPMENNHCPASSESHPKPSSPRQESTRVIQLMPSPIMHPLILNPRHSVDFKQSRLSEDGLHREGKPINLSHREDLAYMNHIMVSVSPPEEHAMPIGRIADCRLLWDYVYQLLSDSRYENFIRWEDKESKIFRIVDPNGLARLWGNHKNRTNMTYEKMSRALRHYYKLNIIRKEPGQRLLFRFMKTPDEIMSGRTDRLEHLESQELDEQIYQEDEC
Summary of the method: as §1

Sequence	binding signal (ERF)	binding signal (ETV3L)	binding signal (ETS2)	binding signal (SPDEF)	binding signal (ETV7)	binding signal (ELF5)	binding signal (ETV3)	binding signal (ETV6)
AAATCC	1.48 fold enrichment (6-mer frequency, TF over GST control)	1.47 fold enrichment (6-mer frequency, TF over GST control)	1.62 fold enrichment (6-mer frequency, TF over GST control)	2.08 fold enrichment (6-mer frequency, TF over GST control)	1.61 fold enrichment (6-mer frequency, TF over GST control)	1.75 fold enrichment (6-mer frequency, TF over GST control)	1.49 fold enrichment (6-mer frequency, TF over GST control)	1.6 fold enrichment (6-mer frequency, TF over GST control)
CTATGC	1.34 fold enrichment (6-mer frequency, TF over GST control)	1.52 fold enrichment (6-mer frequency, TF over GST control)	1.44 fold enrichment (6-mer frequency, TF over GST control)	1.49 fold enrichment (6-mer frequency, TF over GST control)	1.42 fold enrichment (6-mer frequency, TF over GST control)	1.33 fold enrichment (6-mer frequency, TF over GST control)	1.55 fold enrichment (6-mer frequency, TF over GST control)	1.33 fold enrichment (6-mer frequency, TF over GST control)
CCTAGC	1.26 fold enrichment (6-mer frequency, TF over GST control)	1.09 fold enrichment (6-mer frequency, TF over GST control)	1.11 fold enrichment (6-mer frequency, TF over GST control)	1.21 fold enrichment (6-mer frequency, TF over GST control)	1.18 fold enrichment (6-mer frequency, TF over GST control)	1.06 fold enrichment (6-mer frequency, TF over GST control)	1.16 fold enrichment (6-mer frequency, TF over GST control)	1.15 fold enrichment (6-mer frequency, TF over GST control)
ATGCGA	1.16 fold enrichment (6-mer frequency, TF over GST control)	1.24 fold enrichment (6-mer frequency, TF over GST control)	1.19 fold enrichment (6-mer frequency, TF over GST control)	1.18 fold enrichment (6-mer frequency, TF over GST control)	1.28 fold enrichment (6-mer frequency, TF over GST control)	1.16 fold enrichment (6-mer frequency, TF over GST control)	1.32 fold enrichment (6-mer frequency, TF over GST control)	1.23 fold enrichment (6-mer frequency, TF over GST control)
ATGATG	1.27 fold enrichment (6-mer frequency, TF over GST control)	1.41 fold enrichment (6-mer frequency, TF over GST control)	1.27 fold enrichment (6-mer frequency, TF over GST control)	1.22 fold enrichment (6-mer frequency, TF over GST control)	1.43 fold enrichment (6-mer frequency, TF over GST control)	1.25 fold enrichment (6-mer frequency, TF over GST control)	1.43 fold enrichment (6-mer frequency, TF over GST control)	1.38 fold enrichment (6-mer frequency, TF over GST control)
GAATGT	1.04 fold enrichment (6-mer frequency, TF over GST control)	1.1 fold enrichment (6-mer frequency, TF over GST control)	1.06 fold enrichment (6-mer frequency, TF over GST control)	1.16 fold enrichment (6-mer frequency, TF over GST control)	1.13 fold enrichment (6-mer frequency, TF over GST control)	1.08 fold enrichment (6-mer frequency, TF over GST control)	1.12 fold enrichment (6-mer frequency, TF over GST control)	1.03 fold enrichment (6-mer frequency, TF over GST control)
GAACAA	1.24 fold enrichment (6-mer frequency, TF over GST control)	1.2 fold enrichment (6-mer frequency, TF over GST control)	1.22 fold enrichment (6-mer frequency, TF over GST control)	1.14 fold enrichment (6-mer frequency, TF over GST control)	1.17 fold enrichment (6-mer frequency, TF over GST control)	1.23 fold enrichment (6-mer frequency, TF over GST control)	1.18 fold enrichment (6-mer frequency, TF over GST control)	1.25 fold enrichment (6-mer frequency, TF over GST control)
